ChEMBL document CHEMBL4513135, “CO-ADD screening of IQOG CSIS (Spain) compounds”
Where “and” joins values, the source holds several entries; their conditions need not be identical. Identical values can stand only once. Entries with a potency or affinity are not part of this list.

Tests used:
[1] = tested on: Staphylococcus aureus; settings: Concentration 32 ug.mL-1, ASSAY_TEST Inhibition of Bacterial Growth, detection method Absorption (OD600), MEDIA CAMHB, plate type 384well, NBS, CORNING #3640, time 18 hr
[2] = tested on: Escherichia coli; settings: Concentration 32 ug.mL-1, ASSAY_TEST Inhibition of Bacterial Growth, detection method Absorption (OD600), MEDIA CAMHB, plate type 384well, NBS, CORNING #3640, time 18 hr

SMILES | Inhibition [1] [%] | Inhibition [2] [%] | Inhibition ([1]; 32 ug/mL) | Inhibition ([2]; 32 ug/mL)
CCOC(=O)c1c(C)nc(/N=N/c2nc(C)c(C(=O)OCC)c(-c3ccccc3)c2C#N)c(C#N)c1-c1ccccc1 | 11.27 | 6.76 | – | –
Cc1ccc(/C=C(\C#N)C(=O)c2ccccc2)cc1 | 25.42 | 15.2 | – | –
O=Cc1cc2ccccc2nc1Cl | 19.39 | 16.87 | – | –
CC(=O)C(=Cc1ccccc1)C(=O)O[C@H]1C[C@H](C)CC[C@H]1C(C)C | 27.78 | 14.92 | – | –
O=C(Cc1ccccc1)N/N=C/c1c[nH]c2ccccc12 | 9.24 | 17.46 | – | –
CC1=NC(=Cc2ccccc2)C(=O)S1 | 13.03 | 9.12 | – | –
COc1ccc(/C=C2/N=C(c3ccccc3)OC2=O)cc1OC | -19.31 | -9.68 | – | –
CC(C)NNC(=O)Cc1c[nH]c2ccccc12 | 11.42 | 9.11 | – | –
N#CC1=C(N)Oc2ccc3ccccc3c2C1c1cccc([N+](=O)[O-])c1 (stereo not drawn) | 31.47 | -6.29 | – | –
Nc1ccccc1C(=O)N/N=C/c1c[nH]c2ccccc12 | 7.31 | 5.27 | – | –
COc1nc2ccccc2cc1C=O | 17.37 | 18.39 | – | –
N#Cc1c(-c2ccccc2)c2ccc3ccccc3c2oc1=O | 33.43 | -8.95 | – | –
CNCc1cc2cc(OCc3ccccc3)ccc2n1C.Cl | 43.08 | 3.38 | – | –
C/C(Cc1ccccc1)=N\NC(=O)c1c[nH]c2ccccc12 | 5.98 | 14.48 | – | –
O=C(O)c1cc2ccccc2[nH]1 [INDOLE-2-CARBOXYLIC ACID] | 5.6 | 18.03 | – | –
Nc1c2c(nc3c1C(c1ccc(O)cc1)c1c(ccc4ccccc14)O3)CCCC2 (stereo not drawn) | 9.54 | 9.35 | – | –
Cn1ccnc1C1c2ccc3cccnc3c2Oc2nc3c(c(N)c21)CCC3 (stereo not drawn) | 14.96 | -15.51 | – | –
COc1cccc(C2C(C#N)=C(N)Oc3[nH]nc(C)c32)c1 (stereo not drawn) | 6.27 | 6.61 | – | –
Cl.NC1(C(=O)O)CC1c1ccccc1 (stereo not drawn) | 12.81 | 11.66 | – | –
Cc1ccc2nc(Cl)c(/C=N/OCc3ccccc3)cc2c1 | 31.42 | 20.1 | – | –
CCOC(=O)C1=C(C)NC(N)=C(C#N)C1c1ccc(OC)cc1 (stereo not drawn) | 20.75 | -7.34 | – | –

SMILES | Inhibition [1] [%] | Inhibition [2] [%] | Inhibition ([1]; 32 ug/mL) | Inhibition ([2]; 32 ug/mL)
C#CCN(C)c1nc(NCC2CCN(Cc3ccccc3)CC2)c(C#N)c(-c2ccccc2)c1C#N | 6.97 | -2.4 | – | –
CCOC(=O)c1c(C)nc2nc3c(c(N)c2c1-c1ccc(Cl)cc1)CCCCC3 | 2.05 | -16.85 | – | –
Cc1ccc(C2C(C#N)=C(N)Oc3c2ccc2ccccc32)cc1 (stereo not drawn) | -4.2 | -2.25 | – | –
CC(=O)Nc1n[nH]c2nc(N)c(C#N)c(-c3ccccc3)c12 | 38.27 | 1.16 | – | –
C/C(=N\NC(=O)c1cc2ccccc2n1Cc1ccccc1)C1CC1 | 7.87 | 7.24 | – | –
N#CC1(Br)C(=NBr)Oc2ccc3ccccc3c2C1c1cccc([N+](=O)[O-])c1 (stereo not drawn) | 29.27 | -20.79 | – | –
O=C(N/N=C/c1ccc(Cl)cc1)c1cc2ccccc2[nH]1 | 1.43 | 20.07 | – | –
COc1ccc(C2c3ccc4ccccc4c3OC(=NBr)C2(Br)C#N)cc1 (stereo not drawn) | 25.41 | -8.93 | – | –
O=C(NNCCc1ccccc1)c1cc2ccccc2[nH]1 | -6.37 | -5.83 | – | –
COc1ccc(C2C(C#N)=C(N)Oc3[nH]nc(C)c32)cc1 (stereo not drawn) | 4.82 | 6.91 | – | –
O=C(NNC(Cc1ccccc1)Cc1ccccc1)c1cc2ccccc2[nH]1 | -3.72 | -3.49 | – | –
COc1cccc(C2C(C#N)=C(N)Oc3c2ccc2ccccc32)c1 (stereo not drawn) | 23.52 | -8.01 | – | –
O=C(N/N=C/Cc1ccccc1)c1cc2ccccc2n1Cc1ccccc1 | 8.78 | 7.44 | – | –
CN(C)c1nc(N)c(C#N)cc1C#N.Cl | – | – | -10.37% and 5.36% | -3.96% and -19.68%
CC1Cc2ccccc2N1/N=C/c1ccccc1 (stereo not drawn) | -5.3 | -3.55 | – | –
Cl.N#Cc1cc(C#N)c(N2CCCC2)nc1Cl | 37.39 | -6.69 | – | –
Cn1ccnc1C1C2=C(CC(C)(C)CC2=O)Oc2nc3c(c(N)c21)CCCC3 (stereo not drawn) | 8.97 | -15.11 | – | –
Cn1ccnc1C1C2=C(CC(C)(C)CC2=O)Oc2nc3c(c(N)c21)CCC3 (stereo not drawn) | 12 | -19.85 | – | –
C#CCNc1nc(NCCCC2CCN(Cc3ccccc3)CC2)c(C#N)cc1C#N.Cl | -16.88 | -13.89 | – | –
N#Cc1cc(Br)cc(Br)c1N | 3.71 | 14.62 | – | –
Nc1c2c(nc3ccc([N+](=O)[O-])cc13)CCCC2 | 53.1 | 1.31 | – | –

SMILES | Inhibition [1] [%] | Inhibition [2] [%] | Inhibition ([1]; 32 ug/mL) | Inhibition ([2]; 32 ug/mL)
Cc1ccccc1-c1c(C=N)c(N)nc2c1S(=O)(=O)OC2(C)C | 11.29 | 8.66 | – | –
OCc1c(-c2ccc(Br)cc2)nc2ccccn12 | 6.46 | 0.77 | – | –
NNC(=O)Cc1c[nH]c2ccccc12 | 10.37 | 13.76 | – | –
C#CCN(C)Cc1cc2cc(O)ccc2n1C.Cl | 21.22 | -11.62 | – | –
C#CCN(C)c1ncc(C#N)c(N)n1 | 39.34 | -4.49 | – | –
CC(C)(C)OC(=O)Nc1ccc(Cl)cn1 | 37.58 | -2.82 | – | –
CC(C)(C)OC(=O)Nc1ccc(Br)cn1 | 40.42 | -0.9 | – | –
C=C=CCN(C)Cc1cc2ccccc2n1C.O=C(O)C(=O)O | 31.58 | -19.52 | – | –
COc1ccccc1C1C(C#N)=C(N)Oc2c1ccc1ccccc21 (stereo not drawn) | 19.36 | -9.01 | – | –
Cc1ccc(C=C2N=C(c3ccccc3)OC2=O)cc1 | 7.55 | 3.61 | – | –
COc1ccccc1C1c2ccc3ccccc3c2Oc2nc3c(c(N)c21)CCCC3 (stereo not drawn) | 0.62 | 3.02 | – | –
C#CCN(C)Cc1cc2cc(OCc3ccccc3)ccc2n1C.O=C(O)C(=O)O | 41.66 | -11.51 | – | –
CCOC(=O)c1c(C)[nH]c2ccc(OC)cc12 | -4.64 | 0.02 | – | –
CCOC(=O)c1c(C)nc(NC2CCN(Cc3ccccc3)CC2)c(C#N)c1-c1ccccc1 | 43.62 | -5.95 | – | –
O=C(NNCc1c[nH]c2ccccc12)c1cccc2ccccc12 | -2.49 | 3.58 | – | –
CNC(=O)c1cc2cc(OC)ccc2[nH]1 | 5.66 | -0.98 | – | –
Cc1ccc2nc(Cl)c(/C=N/C(C)(C)C)cc2c1 | 28.46 | 12.92 | – | –
CCOC(=O)C1=C(C)OC(N)=C(C#N)C1c1ccc([N+](=O)[O-])cc1 (stereo not drawn) | 16.31 | -9.87 | – | –
CN(Cc1cn(Cc2ccccc2)nn1)Cc1cc2cc(OCCCC3CCN(Cc4ccccc4)CC3)ccc2n1C | 10.05 | -17.67 | – | –
CN1C/C(=C\Cl)n2c1c(C#N)cc(C#N)c2=O | 23.22 | -15.97 | – | –
CC(C)(C)OC(=O)Nc1ccccn1 | 38.41 | -0.38 | – | –

SMILES | Inhibition [1] [%] | Inhibition [2] [%] | Inhibition ([1]; 32 ug/mL) | Inhibition ([2]; 32 ug/mL)
O=C(N/N=C/Cc1ccccc1)c1cc2ccccc2[nH]1 | 10.17 | 9.88 | – | –
Cc1nn(-c2ccccc2)c2nc(C)n3nc(-c4ccccc4)nc3c12 | 16.28 | 8.31 | – | –
COc1ccc(C2c3c(nc4c(c3N)CCCC4)Oc3ccc4ccccc4c32)c(OC)c1 (stereo not drawn) | 15.3 | 3.89 | – | –
Cc1ccc(CNNC(N)=O)cc1.Cl | 4.52 | 6.79 | – | –
N#CC1(Br)C(=NBr)Oc2c(ccc3ccccc23)C1c1ccc([N+](=O)[O-])cc1 (stereo not drawn) | 36.89 | -19.6 | – | –
N#Cc1c(N)nc(S)c(C#N)c1-c1ccccc1 | 14.03 | 9.92 | – | –
O=Cc1ccc(OCCO[N+](=O)[O-])cc1 | 6.78 | 18.31 | – | –
CCCC(=O)NCc1c(-c2ccc(Cl)cc2)nc2ccccn12 | 11.89 | 8.99 | – | –
CCOC(=O)c1c(C)nc2nc3c(c(N)c2c1-c1ccc(OC)cc1)CCCCCC3 | 3.19 | -20.4 | – | –
CCOC(=O)c1cc2cc(O)ccc2n1C(=O)OC(C)(C)C | 5.1 | 10.33 | – | –
CC(=O)NCCc1ccccc1 | 12.71 | 11.94 | – | –
O=C1OC(c2ccccc2)=NC1=Cc1ccccc1Cl | 16.61 | 12.84 | – | –
COc1ccc(C2c3c(nc4c(c3N)CCCC4)Oc3ccc4ccccc4c32)cc1 (stereo not drawn) | 18.52 | 4.53 | – | –
O=C(N/N=C/c1c[nH]c2ccccc12)c1cc2ccccc2[nH]1 | 11.07 | 9.94 | – | –
CCOC(=O)c1cc2cc(OC(=O)Oc3ccc([N+](=O)[O-])cc3)ccc2[nH]1 | 13.73 | -33.4 | – | –
CCOC(=O)N/N=C/c1ccccc1 | -2.34 | -1.06 | – | –
COc1cc(C2c3c(nc4c(c3N)CCC4)Oc3ccc4ccccc4c32)ccc1O (stereo not drawn) | 11.79 | 11.06 | – | –
C=C1CN(C)c2c(C#N)cc(C#N)c(=S)n21 | 18.51 | -1.72 | – | –
Cl.NNN1CCc2ccccc21 | 25.31 | 10.83 | – | –
N#C/C(=C\c1ccccc1)C(=O)c1ccccc1 | 10.5 | 8.34 | – | –
N#CC1=C(N)Oc2ccc3ccccc3c2C1 | 5.91 | -5.32 | – | –
